SMN2 splice up = qHTS Assay for Enhancers of SMN2 Splice Variant Expression; AID 1458, 2008; hit rate 2.8% among 210,000; HEK293 SMN2-luciferase splicing reporter, luminescence, 30-36 h; Potency, µM (doses to about 46.1 µM), hits mostly activators; note: nearly all actives have a fitted effect of over 55% in size
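HEK293 cells carry an SMN2 […]–luciferase reporter in which exon 7 inclusion puts luciferase in frame. Cells were plated 10-12 h before compound addition, then incubated 30-36 h at 37C. ONE-Glo luminescence was read; sodium butyrate at 4.5 mM final served as control.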
NPC1 promoter act = qHTS Assay for NPC1 Promoter Activators. AID 485313, 2010. hit rate 2.4% among 320,000. Potency, µM (doses to about 9.22 µM), usual class: activators. Huh7 NPC1 promoter luciferase reporter, 24 h; note: nearly all actives have a fitted effect of over 60% in size
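NPC1 promoter–luciferase Huh7 cells; 24 h compound; luminescence.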
ELG1 genotox = qHTS screen for small molecules that induce genotoxicity in human embryonic kidney (HEK293T) cells expressing luciferase-tagged ELG1. HEK293T ELG1-luciferase reporter, luminescence, 16 h. Potency, µM (doses to about 46 µM), actives largely listed as activators. hit rate 1.3% among 330,000; note: nearly all actives have a fitted effect of over 60% in size
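Genotoxic stress is detected as increased luminescence from luciferase-tagged ELG1 in HEK293T cells, measured with ONE-Glo after a 16 hr treatment at 37 °C.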
FLuc counter = qHTS profiling assay for firefly luciferase inhibitor/activator using purifed enzyme and Km concentrations of substrates (counterscreen for miR-21 project); Luciferin 4-monooxygenase (Photinus pyralis), P08659; hit rate 6.9% among 360,000; Potency, µM (titrated, usually from 57.5 µM), usual class: inhibitors; purified FLuc, Km substrates, luminescence inhibition; AID 588342, 2011; note: nearly all actives have a fitted effect of over 55% in size
Target sequence (P08659 whole entry, looked up): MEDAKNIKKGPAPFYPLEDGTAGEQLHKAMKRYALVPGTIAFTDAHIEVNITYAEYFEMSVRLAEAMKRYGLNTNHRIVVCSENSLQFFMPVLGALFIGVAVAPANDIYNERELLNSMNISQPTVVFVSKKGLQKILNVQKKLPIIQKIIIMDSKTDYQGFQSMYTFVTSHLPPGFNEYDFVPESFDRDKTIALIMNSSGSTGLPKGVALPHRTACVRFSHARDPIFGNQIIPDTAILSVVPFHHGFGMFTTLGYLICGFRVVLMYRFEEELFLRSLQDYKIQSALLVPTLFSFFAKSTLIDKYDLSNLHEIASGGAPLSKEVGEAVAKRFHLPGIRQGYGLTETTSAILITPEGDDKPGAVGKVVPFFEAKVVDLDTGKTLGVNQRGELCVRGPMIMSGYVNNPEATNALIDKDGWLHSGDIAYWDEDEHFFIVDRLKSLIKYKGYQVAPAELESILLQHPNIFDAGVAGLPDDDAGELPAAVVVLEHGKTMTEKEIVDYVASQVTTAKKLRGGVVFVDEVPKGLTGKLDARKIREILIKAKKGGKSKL
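Biochemical qHTS of compounds, final roughly 60 µM downward over six points, against 10 nM purified firefly luciferase using Km concentrations of substrates (10 uM D-luciferin, 10 uM ATP) in Tris acetate pH 7.5 buffer; luminescence output.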
Rab9 prom act = qHTS Assay for Rab9 Promoter Activators | Huh7 Rab9 promoter-luciferase reporter, luminescence, 24 h | Potency, µM (doses to about 9.22 µM), usual class: activators | hit rate 2.8% among 320,000; note: nearly all actives have a fitted effect of over 60% in size
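Luminescence from Amplite-detected luciferase (10 minutes, ambient) reports Rab9 promoter activation. Before that, stable Rab9-luciferase Huh7 cells (1500/well, reduced-serum OP-MEM I plus 10% FBS) were exposed to compound for 24 hours at 37C.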
ELG1 DNA repair = qHTS screen for small molecules that inhibit ELG1-dependent DNA repair in human embryonic kidney (HEK293T) cells expressing luciferase-tagged ELG1; hit rate 2.3% among 330,000; Potency, µM (titrated, usually from 46.1 µM), usual class: inhibitors; HEK293T ELG1-luciferase reporter, luminescence, 16 h; DNA damage induced by 5-fluorouridine; note: nearly all actives have a fitted effect of over 55% in size
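5-Fluorouridine DNA damage + compound/DMSO, 2,000 cells/well, 16 h, 37 °C/5% CO2. ONE-Glo, 30 min RT, luminescence. Readout = decrease in reporter signal.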
Each line names hits and unclear results; the compound was inactive in the other large screens. Sampled rows, rich in hits. Any-hit rate of the full collection: about 9.4%. Calls come from the whole dose curve; as a rule, active = well fitted curve in the direction sought with a large enough effect; inconclusive = small, poorly fitted or top-dose-only effect, or another doubt; inactive = no such curve, though single readings can be large; an effect the other way counts as inactive or inconclusive.

O=C(CSCc1ccc(Cl)cc1Cl)Nc1ccccc1C(=O)Nc1ccc(C(=O)O)cc1	FLuc counter 19µM
N#Cc1c(-n2ncnc2-c2cccc(Cl)c2)sc2c1CCCCC2	FLuc counter 1.5µM (no result: NPC1 promoter act, ELG1 genotox, Rab9 prom act, ELG1 DNA repair)
CCN1CCN(Cc2ccc(NC(=O)Nc3ccc(SC)cc3)cc2)CC1	SMN2 splice up inconclusive, ELG1 genotox inconclusive, FLuc counter 16.9µM, Rab9 prom act inconclusive, ELG1 DNA repair inconclusive
CCCCC(=O)Nc1cc2nn(-c3ccc(OC)cc3)nc2cc1C	SMN2 splice up inconclusive, NPC1 promoter act inconclusive, ELG1 genotox inconclusive, FLuc counter inconclusive, ELG1 DNA repair inconclusive
CCOC(=O)COc1ccc(C)cc1C(=O)c1ccn2nc(-c3ccc(Cl)cc3)cc2n1	none (no result: NPC1 promoter act, ELG1 genotox, Rab9 prom act, ELG1 DNA repair)
Nc1ccc(-n2ccnc2)cc1	none
COc1cccc(NC(=O)N2CCc3ccccc3C2)c1	NPC1 promoter act 3.98µM, ELG1 genotox inconclusive, FLuc counter 16.9µM, Rab9 prom act 2.82µM, ELG1 DNA repair inconclusive (no result: SMN2 splice up)
CCCCN(C)c1nc2c(S(=O)(=O)c3ccc(CC)cc3)nnn2c2ccc(Cl)cc12	SMN2 splice up inconclusive (no result: NPC1 promoter act, ELG1 genotox, Rab9 prom act, ELG1 DNA repair)
Fc1ccccc1N1CCN(c2c3c(nc4nncn24)CCC3)CC1	none (no result: NPC1 promoter act, ELG1 genotox, Rab9 prom act, ELG1 DNA repair)
CCC(CC)C(=O)Nc1nnc(S(=O)(=O)N(C)c2cc(C)cc(C)c2)s1	none (no result: SMN2 splice up, NPC1 promoter act, ELG1 genotox, Rab9 prom act, ELG1 DNA repair)
Cc1cc(C)c(S(=O)(=O)OC[C@H]2C=CC[C@@H](CCC[C@H]3O[C@H](C(=O)OC(C)C)CC[C@@H]3C)O2)c(C)c1	none (no result: NPC1 promoter act, ELG1 genotox, FLuc counter, Rab9 prom act, ELG1 DNA repair)
O=C1CC(c2ccc(F)cc2)Cc2nc(N3CCc4ccccc43)ncc21 (centres undefined)	none
O=C(Nc1cnc2ccccc2c1)N1CCCCC1	SMN2 splice up 14µM, NPC1 promoter act 1.3µM, ELG1 genotox inconclusive, FLuc counter 9.5µM, Rab9 prom act 1.3µM, ELG1 DNA repair inconclusive
COc1cccc(N2CCN(C(=O)c3cc(-c4ccc(F)cc4)[nH]c3C)CC2)c1	ELG1 DNA repair 21µM (no result: SMN2 splice up)
COC(=O)c1cccc(NC(=O)CSc2nc3cccnc3n2C)c1	FLuc counter inconclusive, ELG1 DNA repair 13µM
O=C(CNC(=O)c1ccccc1)NCC(=O)OCC(=O)c1ccc(F)cc1	none
CCN1CCN(Cc2ccc(NC(=O)Nc3ccccc3)cc2)CC1	NPC1 promoter act 2.82µM, ELG1 genotox 6.51µM, FLuc counter 6.01µM, Rab9 prom act 1.41µM, ELG1 DNA repair inconclusive
COc1ccc(OCC(=O)Nc2ccc3c(c2)nc(CCNC(C)=O)n3C)cc1	none (no result: SMN2 splice up)
CCOC(=O)C1=C(C)NC(C)=C(C(=O)OCC)C1C(=O)OCC(=O)NCc1ccccc1OC	ELG1 DNA repair 12µM (no result: SMN2 splice up, NPC1 promoter act, FLuc counter, Rab9 prom act)
CCn1cc(-c2cc(C(=O)O)c3ccccc3n2)cn1	FLuc counter 2.7µM
O=C(/C=C/c1cccs1)N1CCN(c2ccc(O)cc2)CC1	ELG1 DNA repair inconclusive
Oc1ccc(N=Cc2ccc(-c3cccs3)s2)cc1	FLuc counter 8.5µM, ELG1 DNA repair inconclusive
COc1ccc(NC(=O)/C=C/c2ccccc2)c([N+](=O)[O-])c1	SMN2 splice up 10µM, NPC1 promoter act inconclusive, ELG1 genotox inconclusive, FLuc counter inconclusive, Rab9 prom act 3.16µM, ELG1 DNA repair inconclusive
COC(=O)c1cc(NC(=O)c2ccc(-c3ccccc3)cc2)ccc1Cl	none
O=C(N/N=C/c1ccc2c(c1)OCO2)c1cc(-c2ccncc2)nc2ccccc12	FLuc counter 12µM
Cc1ccc(NC(=O)c2ccc(COc3ccccc3)o2)nc1	ELG1 genotox inconclusive, FLuc counter inconclusive, ELG1 DNA repair inconclusive (no result: SMN2 splice up)
Cn1c(C(=O)NCc2cccc(Cl)c2)cc2oc3ccccc3c21	SMN2 splice up inconclusive (no result: NPC1 promoter act, ELG1 genotox, Rab9 prom act, ELG1 DNA repair)
Nc1ccc(Nc2nc(-c3cc4ccccc4oc3=O)cs2)cc1	SMN2 splice up inconclusive, NPC1 promoter act inconclusive, ELG1 genotox inconclusive, FLuc counter 2.4µM, Rab9 prom act inconclusive, ELG1 DNA repair inconclusive
CCOC(=O)C1CCN(C(=O)C2CCN(c3nnc(C)c4c(C)n(-c5ccccc5)nc34)CC2)CC1	none (no result: SMN2 splice up, NPC1 promoter act, ELG1 genotox, Rab9 prom act, ELG1 DNA repair)

Screening results from PubChem BioAssay.
